Test [1] can be described thus: NCI Yeast Anticancer Drug Screen. Data for the rad50 strain (AID 155).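 Note: 0% = growth of vehicle-only cultures of the same strain.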 The conditions noted are these: S. cerevisiae rad50 strain growth inhibition, stronger effect = higher value. Put shortly: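 Vehicle-treated cultures provide the reference for the growth inhibition reported for compound-exposed, repair-deficient yeast.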
Test [2] is described as follows: NCI Yeast Anticancer Drug Screen. Data for the mec2-1 strain (AID 157). The note with it: S. cerevisiae mec2-1 strain, stronger effect = higher value. Put shortly:
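Mutant yeast (mec2-1) grown with compound; growth inhibition relative to vehicle control reported.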

Test [3] is described as follows: NCI Yeast Anticancer Drug Screen. Data for the cln2 rad14 strain (AID 165).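 Note: 0% = growth equal to vehicle treated cultures.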 The note with it: S. cerevisiae cln2 rad14 strain, stronger effect = higher value. Put shortly: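 Readout is yeast growth inhibition versus vehicle-treated controls, using a strain with cln2 and rad14 alterations exposed to compound.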
Test [4] is described as follows: NCI Yeast Anticancer Drug Screen. Data for the bub3 strain (AID 167). The conditions noted are these: S. cerevisiae bub3 mutant strain, stronger effect = higher value. Put shortly:
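Mutant yeast screening strain plus compound; vehicle-treated cultures serve as the 0% inhibition reference.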

Test [5] is described as follows: NCI Yeast Anticancer Drug Screen. Data for the mlh1 rad18 strain (AID 175). The conditions noted are these: S. cerevisiae mlh1 rad18 strain growth inhibition, stronger effect = higher value. Put shortly: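 Genetically defined yeast (DNA repair-deficient) exposed to compounds; growth inhibition determined relative to vehicle.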
Test [6] is described as follows: NCI Yeast Anticancer Drug Screen. Data for the sgs1 mgt1 strain (AID 161).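 Note: 0% = growth of cultures given vehicle only.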 The note with it: S. cerevisiae sgs1 mgt1 strain, stronger effect = higher value. In outline: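 Growth of a repair-deficient yeast mutant was monitored after compound treatment and expressed as inhibition relative to vehicle-treated cultures.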
Where [7] appears, read: at 5.0 µM (retest, dose inferred, filed as 0.5).
Setting [8] is: at 50.0 µM (retest, dose inferred, filed as 5.0).

Values joined by “and” are separate entries in the source; they are usually repeats but may differ in a detail not shown here. Identical values can stand only once. About 79,000 compounds went through this panel and 15% of them were active in at least one assay; those are over-represented in the sample as a whole. Unmarked numbers belong to inactive results. Active and inactive are the calls of the source. Cut-off read from the data, not from the text of the source: active = growth inhibition above about 70%; inactive = the rest.

Here are results for seven molecules from PubChem BioAssay (NCI).

Turning to `O=C(O)/C=C/c1ccc2c(c1)CC1(Cc3ccccc3C1)C2`, the growth inhibition in test [1] (setting [7]) was 27%; in test [1] (setting [8]), 82% (active); in test [1] (at 50.0 µM), 45.6%; in test [2] (setting [7]), 40%; in test [2] (setting [8]) it was 90% (active); in test [2] (at 50.0 µM) it was 66.2%. Further, the growth inhibition is 64% in test [3] (setting [7]); 93% (active) in test [3] (setting [8]); 83.3% (active) in test [3] (at 50.0 µM); 85% (active) in test [4] (setting [7]); 92% (active) in test [4] (setting [8]); 78.5% (active) in test [4] (at 50.0 µM). In addition, the results for the growth inhibition in test [5] (setting [7]), in test [5] (setting [8]) and in test [5] (at 50.0 µM) were 67%, 88% (active) and 80% (active), respectively.

`COc1cc(/C=C2\CC(C)C/C(=C\c3ccc(O)c(OC)c3)C2=O)ccc1O` (stereo unspecified): the growth inhibition is 84% (active) in test [1] (setting [7]); 83% (active) in test [1] (setting [8]); 74.5% (active) in test [1] (at 50.0 µM); 91% (active) in test [2] (setting [7]); 89% (active) in test [2] (setting [8]); 83.6% (active) in test [2] (at 50.0 µM). Also, the growth inhibition in test [6] (setting [7]) is 92% (active); in test [6] (setting [8]) it was 90% (active); in test [6] (at 50.0 µM), 77.7% (active); in test [4] (setting [7]), 91% (active); in test [4] (setting [8]), 89% (active); in test [4] (at 50.0 µM), 80.8% (active). Besides, the growth inhibition in test [5] (setting [7]) was 84% (active); in test [5] (setting [8]), 90% (active); in test [5] (at 50.0 µM) it was 66.5%.

Turning to `CC(C)Cn1cnc2c(SCc3ccc(Cl)cc3Cl)nc(N)nc21`, the growth inhibition in test [1] (setting [7]) is 0%; in test [1] (setting [8]), 46%; in test [1] (at 50.0 µM) it was 36.7%; in test [2] (setting [7]), -1%; in test [2] (setting [8]), 38%; in test [2] (at 50.0 µM) it was 29.9%. Moreover, the growth inhibition was -15% in test [3] (setting [7]); 44% in test [3] (setting [8]); 41.2% in test [3] (at 50.0 µM); 4% in test [4] (setting [7]); 32% in test [4] (setting [8]); 38.7% in test [4] (at 50.0 µM). Besides, the growth inhibition in test [5] (setting [7]) was -3%; in test [5] (setting [8]), 66%; in test [5] (at 50.0 µM), 66.8%.

With `CC(C)CCN1CCC2(CCCCC2)CC1`, the growth inhibition in test [1] (setting [7]) was 4%; in test [1] (setting [8]), 1%; in test [1] (at 50.0 µM), 40.5%; in test [6] (setting [7]) it was 6%; in test [6] (setting [8]), 0%; in test [6] (at 50.0 µM), 51.3%. Moreover, the growth inhibition in test [3] (setting [7]) is 7%; in test [3] (setting [8]), -5%; in test [3] (at 50.0 µM) it was 88.3% (active); in test [4] (setting [7]) it was 2%; in test [4] (setting [8]), -3%; in test [4] (at 50.0 µM), 59.5%. Also, the figures for the growth inhibition in test [5] (setting [7]), in test [5] (setting [8]) and in test [5] (at 50.0 µM) were 5%, 3% and 66.3%, respectively.

On to `CCOC(=O)C1=C(C)NC(=O)NC1c1coc2cc(C)cc(C)c2c1=O` (stereo unspecified), for which the growth inhibition was -1% in test [1] (setting [7]); 10% in test [1] (setting [8]); 12.4% in test [1] (at 50.0 µM); -2% in test [2] (setting [7]); 15% in test [2] (setting [8]); -5% in test [2] (at 50.0 µM). The growth inhibition in test [3] (setting [7]) was 20%; in test [3] (setting [8]), 5%; in test [3] (at 50.0 µM) it was 52.2%; in test [4] (setting [7]), 14%; in test [4] (setting [8]), -4%; in test [4] (at 50.0 µM) it was -15.8%. The growth inhibition in test [5] (setting [7]) was 0%; in test [5] (setting [8]), 1%; in test [5] (at 50.0 µM) it was -7.1%.

`[Cl][Co][Cl].[NH-]CC[N-]CC[N-]CC[NH-]`: the growth inhibition in test [1] (at 50.0 µM) was 29.6% and -6.2% and 5.8%; in test [2] (at 50.0 µM) it was 16.8% and -10.4% and 22.6%; in test [6] (at 50.0 µM), 13.9% and 16.4% and 32.5%; in test [3] (at 50.0 µM), 28.4% and 16.1% and 18.5%; in test [4] (at 50.0 µM) it was 14.1% and 19.4% and 25.4%; in test [5] (at 50.0 µM), 6.35% and 12.3% and 47%.

For the molecule `CC(C)(C)[Si](C)(C)OCC1OC(n2cnc3c(NC(=O)c4ccccc4)ncnc32)CC1O` (stereo unspecified), the growth inhibition in test [1] (setting [7]) is 2%; in test [1] (setting [8]) it was 4%; in test [1] (at 50.0 µM) it was 10%; in test [2] (setting [7]), -2%; in test [2] (setting [8]), 4%; in test [2] (at 50.0 µM), -28.8%. For the same molecule, the growth inhibition in test [3] (setting [7]) was -1%; in test [3] (setting [8]), 2%; in test [3] (at 50.0 µM), 77.6% (active); in test [4] (setting [7]), -2%; in test [4] (setting [8]) it was -4%; in test [4] (at 50.0 µM), 10.5%. Also, the growth inhibition in test [5] (setting [7]) was -2%; in test [5] (setting [8]), 4%; in test [5] (at 50.0 µM) it was 32.5%.
